# Records with an inconclusive call do not appear. Entries that show only a call come without a potency. Activity calls are given as the source filed them. Calls come from the whole dose curve; as a rule, active = well fitted curve in the direction sought with a large enough effect; inconclusive = small, poorly fitted or top-dose-only effect, or another doubt; inactive = no such curve, though single readings can be large; an effect the other way counts as inactive or inconclusive.
# Tests used:
# [1] = target: Alpha-galactosidase A (Homo sapiens) (UniProt P06280); assay: Counterscreen for Glucocerebrosidase Inhibitors: qHTS Assay for Human alpha-Galactosidase at pH 4.5 (AID 992); details: purified enzyme, fluorogenic substrate; series mostly up to 76.9 µM
# Chain of Alpha-galactosidase A (Homo sapiens) (P06280 whole entry, looked up): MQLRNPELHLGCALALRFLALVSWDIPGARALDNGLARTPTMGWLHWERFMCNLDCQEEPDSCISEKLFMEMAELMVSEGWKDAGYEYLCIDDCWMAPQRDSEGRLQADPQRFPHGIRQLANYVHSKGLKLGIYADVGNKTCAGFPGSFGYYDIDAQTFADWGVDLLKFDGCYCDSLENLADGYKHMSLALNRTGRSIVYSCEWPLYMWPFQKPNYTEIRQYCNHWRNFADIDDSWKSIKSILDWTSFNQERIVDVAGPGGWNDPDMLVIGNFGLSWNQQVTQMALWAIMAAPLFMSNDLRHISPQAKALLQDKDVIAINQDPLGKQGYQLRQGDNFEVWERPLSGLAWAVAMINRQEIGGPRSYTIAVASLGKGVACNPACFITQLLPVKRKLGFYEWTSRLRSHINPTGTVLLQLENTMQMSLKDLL
# Procedure, shortened: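 Each compound is preincubated briefly with 2 nM enzyme before substrate addition (80 uM); plates then sit 20 min at ambient temperature, are quenched with 1M NaOH/1M glycine, and read fluorometrically.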
# [2] = target: alpha-glucosidase (Oryza sativa, rice) (UniProt Q653V4); assay: Counterscreen for Glucocerebrosidase Inhibitors: qHTS Assay for Rice alpha-Glucosidase at pH 5.0 (AID 997); details: rice alpha-glucosidase enzyme activity; series mostly up to 76.9 µM
# Procedure, shortened: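 Endpoint fluorogenic assay at pH 5.0: compounds (0.7 nM to 77 uM) titrated against 4 nM rice enzyme and 400 uM 4-MU-alpha-glucoside for 20 min at room temperature; NaOH/glycine stop, read ex 365/em 440 nm, Hill-fitted AC50.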
# [3] = Counterscreen for APE1 Inhibitors: Fluorescent Dye Displacement Validation Assay (AID 1707); details: fluorescent dye displacement from DNA; series mostly up to 57.1 µM
# Procedure, shortened: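 Loss of Thiazole Orange fluorescence marks promiscuous DNA binders. The dye (250 nM) is mixed with 50 nM abasic-site dsDNA in pH7.5 Tris buffer containing MgCl2, then compounds are added and emission is read once.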
SMILES,outcome [1],outcome [2],Potency [3]
O=Nc1ccc2oc(=O)ccc2c1,inactive,inactive,inactive
CO/N=C(\C(=O)N[C@@H]1C(=O)N2C(C(=O)O)=C(COC(C)=O)CS[C@H]12)c1csc(N)n1 (stereo in doubt),,,inactive

# Reference: PubChem BioAssay (NCATS)
